Data published in PubChem BioAssay AID590 (National Center for Advancing Translational Sciences (NCATS), 2007).
In all, about 59,000 compounds went through this assay and about 6,500 (11%) were called active. About 15% were inconclusive and are not listed. Cut-off read from the data, not from the text of the source: active = max dye-equivalent concentration above about 10 nM; inconclusive = mostly about 1.1 nM to 9.6 nM; inactive = weaker than that. The sample as a whole holds a higher share of actives than the screen did.

Assay: qHTS Assay for Spectroscopic Profiling in A350 Spectral Region
Conditions: Compound autofluorescence, 340/450 nm, Alexa 350 dye-equivalents; hits give high values
In the case of `O=S(=O)(c1ccccc1)N(CC(O)CN1CCCCC1)c1ccccc1` (centres undefined), the max dye-equivalent concentration is reported as “inactive”. For `COc1cccc(-n2cc3c(c2-c2ccccc2)c(=O)n(C)c(=O)n3C)c1`, the max dye-equivalent concentration was 10 nM (active). With `Cc1nc2ccc(NC(=O)N3CCC(c4ccccc4)C3)cc2nc1C` (centres undefined) the max dye-equivalent concentration was 410 nM (active). For `CCOc1ccccc1N(CC(=O)NC1CCCCC1)C(=O)CCCC(=O)Nc1ccccn1`, the max dye-equivalent concentration was “inactive”. With `COC(=O)c1ccc(C2NC(=O)NC(C)=C2C(=O)N(C)C)cc1` (centres undefined) the max dye-equivalent concentration was “inactive”. For `CCOC(=O)CSc1nnc(CNC(=O)c2cccs2)n1-c1cc(OC)ccc1OC`, the max dye-equivalent concentration was “inactive”. For `COc1ccc(Cl)cc1NC(=O)C1CC(=O)N(c2ccc(F)cc2)C1` (centres undefined), the max dye-equivalent concentration was “inactive”. With `COc1ccc2nc(N3CCCC(O)C3)c(C#N)cc2c1` (centres undefined) the max dye-equivalent concentration was 130 nM (active). In the case of `CN1CCN(Cc2nc3c(c(=O)n(C)c(=O)n3C)n2Cc2cccc3ccccc23)CC1`, the max dye-equivalent concentration is reported as “inactive”. For `Cc1ccc(S(=O)(=O)N2CCCC2CO)cc1` (centres undefined), the max dye-equivalent concentration was “inactive”. For `Cc1ccccc1CN1CCN(C(=O)c2cccc(F)c2)CC1`, the max dye-equivalent concentration was “inactive”. For `COc1ccc(OC)c(NC(=O)Cn2c(=O)oc3ccccc32)c1`, the max dye-equivalent concentration was “inactive”. With `O=C(c1cc(-c2cccs2)on1)N1CCCCC1` the max dye-equivalent concentration was “inactive”. In the case of `COCCn1c(=O)c(CCc2ccccc2)nc2cncnc21`, the max dye-equivalent concentration is reported as 88 nM (active). With `Cc1cc(C)nc(N(C#N)CC(=O)Nc2ccccc2)n1` the max dye-equivalent concentration was “inactive”. In the case of `CN(C)C(=O)c1ccc(-c2cncnc2Nc2ccccc2)cc1`, the max dye-equivalent concentration is reported as “inactive”. In the case of `COc1ccc(-c2cn3ccsc3n2)cc1`, the max dye-equivalent concentration is reported as “inactive”. For `N#C/C(=C\c1ccc(O)c(O)c1)C(=O)NCc1ccccc1`, the max dye-equivalent concentration was “inactive”. In the case of `CCC(=O)Nc1ccc(C(=O)CSc2nnc(CNc3ccc(Cl)cc3)o2)cc1OC`, the max dye-equivalent concentration is reported as “inactive”. For `CC(C)C(=O)N1CCN(c2nc(-c3ccccc3)c3c(c2C#N)CC(C)(C)OC3)CC1`, the max dye-equivalent concentration was 200 nM (active). With `NC(=O)C1(N2CCCCC2)CCN(C(=O)c2ccc(C#Cc3ccccc3)o2)CC1` the max dye-equivalent concentration was “inactive”. For `COc1ccc(CNc2ncnc3ccc(-c4cccnc4)cc23)c(OC)c1`, the max dye-equivalent concentration was “inactive”. With `COc1ccc(Oc2ncc3nc(-c4ccc(F)cc4)c(=O)n(C)c3n2)cc1` the max dye-equivalent concentration was “inactive”. For `CNC(=O)n1ccc(C(=O)N2CCCCC2)n1`, the max dye-equivalent concentration was “inactive”. In the case of `OCCN1CCN(CC/C=C2\c3ccccc3Sc3ccc(C(F)(F)F)cc32)CC1`, the max dye-equivalent concentration is reported as “inactive”. For `CC1=C(C(=O)Nc2ccccc2)C(c2cccs2)C(C#N)=C(SCC#N)N1` (centres undefined), the max dye-equivalent concentration was “inactive”. With `Cc1ccc(C(=O)NC2CC(C)(C)NC(C)(C)C2)c(C)c1` the max dye-equivalent concentration was “inactive”. For `COc1cc2nc(N3CCN(C(=O)[C@@H]4CCCO4)CC3)nc(N)c2cc1OC`, the max dye-equivalent concentration was 830 nM (active). For `Cc1ccc(S(=O)(=O)N(C)CC(=O)NC2CCCC2)cc1`, the max dye-equivalent concentration was “inactive”. For `COc1ccc(Cn2cccc(NC(=O)Nc3ccc(C#N)cc3)c2=O)cc1`, the max dye-equivalent concentration was “inactive”. For `CC(C)Cc1nc(N2CCOCC2)c(C#N)c2c1CCC2`, the max dye-equivalent concentration was 62 nM (active). In the case of `CCn1c(Cc2ccccc2)nnc1SCC(=O)Nc1ccccc1`, the max dye-equivalent concentration is reported as “inactive”. In the case of `COc1cccc(NC(=O)c2ccccc2SC)c1`, the max dye-equivalent concentration is reported as “inactive”. For `Cc1cc(NC(=O)c2cc(-c3cccs3)on2)nn1Cc1ccc(Cl)cc1`, the max dye-equivalent concentration was “inactive”. In the case of `C[C@@H](Nc1nc(-c2ccccc2)nc2c1oc1ccccc12)C(=O)O`, the max dye-equivalent concentration is reported as “inactive”. For `CCOC(=O)COc1ccc(Cl)cc1C1NC(=O)NC(C)=C1C(C)=O` (centres undefined), the max dye-equivalent concentration was “inactive”. With `CCC(c1nnnn1Cc1ccco1)N(Cc1cc2cc(OC)ccc2[nH]c1=O)C1CCCCC1` (centres undefined) the max dye-equivalent concentration was 21 nM (active). With `c1ccc(CSc2nnc(-c3ccco3)n2Cc2ccccc2)cc1` the max dye-equivalent concentration was “inactive”. For `O=C1c2ccccc2C(=O)C1c1ccccc1`, the max dye-equivalent concentration was “inactive”. In the case of `COc1ccc2nc(NC(=O)c3ccc(Br)s3)sc2c1`, the max dye-equivalent concentration is reported as 550 nM (active). For `COc1ccccc1-n1cnc2cc(C(=O)NCC3CCCO3)ccc21` (centres undefined), the max dye-equivalent concentration was “inactive”. With `CC(=O)c1c(N2CCOCC2)nc(=S)n(-c2cc(C)ccc2C)c1C` the max dye-equivalent concentration was “inactive”. With `COc1ccccc1N1CCN(Cc2nnnn2CCc2ccccc2)CC1` the max dye-equivalent concentration was “inactive”. With `COc1cccc(NC(=O)C2CCCN2C(=O)OCc2ccccc2)c1` (centres undefined) the max dye-equivalent concentration was “inactive”. With `FC(F)(F)c1cc(-c2cccs2)nc(NCc2ccco2)n1` the max dye-equivalent concentration was 16 nM (active). For `CCC(Oc1ccccc1)C(=O)NCc1cccnc1` (centres undefined), the max dye-equivalent concentration was “inactive”. In the case of `COc1ccc(-c2nc3cnc(OC)nc3n(Cc3ccc(F)cc3)c2=O)cc1`, the max dye-equivalent concentration is reported as 12 nM (active). With `Cc1ccc(Oc2ccc(N)cc2)cc1` the max dye-equivalent concentration was “inactive”. For `COc1ccc(C(=O)N2CCC3(CCCN(C(c4ccccc4)c4ccccc4)C3)CC2)cc1`, the max dye-equivalent concentration was “inactive”. In the case of `COc1cc(-c2nc(S(=O)(=O)c3ccc(Cl)cc3)c(N(C)C)o2)cc(OC)c1OC`, the max dye-equivalent concentration is reported as “inactive”. For `O=C(CS(=O)(=O)Cc1ccccc1)NCC1CCCO1` (centres undefined), the max dye-equivalent concentration was “inactive”. In the case of `CCCCNc1nc2ccccc2nc1NS(=O)(=O)c1cccs1`, the max dye-equivalent concentration is reported as 61 nM (active). With `COc1ccccc1Nc1nc(N)nc(CN(C)C2CCCCC2)n1` the max dye-equivalent concentration was “inactive”. With `COCCn1c(=O)c(-c2cc(F)cc(F)c2)nc2cnc(N3CCNCC3)nc21` the max dye-equivalent concentration was 390 nM (active).
